Screening data from PubChem.
aSyn UTR act: Activators working through SNCA 5'UTR binding (MLPCN) | AID 1814 | alpha-synuclein 5'UTR reporter, activators screen | activity score, % (tested at 7.5 µM), hits read low | 7.1% of 300,000 active; in the data active = activity score below about -60%
Hits are given with their value; – = inactive. Only a sample is shown.

SMILES	aSyn UTR act
CCOC(=O)c1cc(-c2ccc3c(c2)OCCO3)n[nH]1	-174
O=C(c1cc(-c2ccccc2)on1)N1CCCc2ccccc21	-100
Cc1cc(/C=C2\SC(=S)N(Cc3ccco3)C2=O)c(C)n1-c1cccnc1	-180.7
COc1ccccc1CNC(=O)CSc1ccsc1[N+](=O)[O-]	-114
O=C(NC(=S)NCCc1ccccc1)c1ccccc1	-115
COCCNc1nc(N)c([N+](=O)[O-])c(NC2CCCCC2)n1	–
COc1ccc(NC(=O)C(=O)N/N=C\c2ccc(CNC(=O)C(=O)Nc3ccc(C)c(C)c3)o2)c(OC)c1	–
Cc1ccc(NC2=C(N3CCOCC3)C(=O)c3ccccc3C2=O)cc1	-84
CC1(C)CC(=O)C/C(=N/Nc2nc3ccccc3s2)C1	-67
CCCC(=O)NC(c1ccccc1OC)c1ccc2cccnc2c1O (configuration not stated)	–
Cc1ccc(NC(=O)Nc2ccc3c(c2)C(=O)OC3)cc1Cl	-83
Clc1ccc(-c2ccc(/C=N/Nc3nncc(-c4ccccc4)n3)o2)cc1	-75.3
O=C(Cc1ccccn1)c1ccc(Cl)cc1	-164.2
COc1ccc(CCN2CC(C(=O)NCCc3ccccc3)CC2=O)cc1OC (configuration not stated)	-97.3
CCOC(=O)c1c(C)[nH]c(C(=O)OCC(=O)NCCc2ccc(OCC)c(OCC)c2)c1C	–
CCc1nc(-c2ccc(-c3ccc(OC)cc3)nc2OC)no1	-132.4
Cc1ccc(NC(=O)CSC2=C(C#N)C(c3ccco3)CC(=O)N2)cc1 (configuration not stated)	-148
COc1ccc(NC(=O)c2nc3nccc(C)n3n2)cn1	-72
O=[N+]([O-])c1cccc(N/N=C/c2cc([N+](=O)[O-])ccc2O)c1	-70
Oc1c(N=Nc2ccccc2)sc2ccccc12	-192
CCOC(=O)CNC(=O)c1cc(-c2ccccn2)nc2c(C)c(Cl)ccc12	-66
CC(C)(C)c1cc(-n2ccnc2)n2ncc(-c3ccc(Cl)cc3)c2n1	-67
N#C/C(=C\c1ccc(OCc2ccccc2)cc1)C(=O)Nc1ccc(C(=O)O)cc1	-96
COc1ccc(Nc2oc(COc3ccccc3OC)nc2C#N)cc1	–
Cc1cc(/C=C2/C(=O)NN(c3ccccc3)C2=O)c(C)n1-c1ccc(O)cc1	-138
SMILES	aSyn UTR act
O=C(NC(=S)N(CCc1ccccc1)CCc1ccccc1)c1ccco1	–
CCOc1ccc(NC(=O)NCc2cccn2C)cc1	-86.8
COc1ccc(/C=C/C(=O)c2cc(Cl)ccc2O)c(OC)c1	-80
COc1ccc(-c2noc(CSc3ccccc3)n2)cc1OC	-114
COc1ccc([C@@H](C)NC(=O)c2ccc3oc(C(C)C)nc3c2)cc1	-70.5
COc1ccc(C(=O)Nc2ccc3c4c(cccc24)CC3)cc1	-84.0
O=C(CSC(=S)N1CCOCC1)c1cc2ccccc2oc1=O	-63
Brc1ccsc1-c1csc(-c2ccncc2)n1	-106
O=C(/C(=C/c1ccc(Cl)cc1)c1nc2ccccc2[nH]1)c1ccccc1	-217.2
COCC1CCCCN1C(=O)c1ccc2oc(CCCc3ccccc3)nc2c1 (configuration not stated)	-86
O=C(Nc1nccs1)c1ccc(-c2cccc([N+](=O)[O-])c2)o1	-175
Cc1ccccc1C(=O)NC(C(=O)Nc1nc2c(s1)CCCC2)C(C)C (configuration not stated)	-66.0
O=C(NNc1c2ccccc2nc2ccccc12)c1ccccc1O	-92.9
O=C(Nc1nccs1)c1ccc(-c2ccc(Cl)cc2)o1	-207
O=C(Cc1ccc(Br)cc1)c1ccc(O)cc1O	-121
CCCN1C=CC(=C2C(=O)c3ccccc3C2=O)C=C1	–
COc1cc(CO)ccc1OCc1ccc(Cl)nc1	-102
Cc1c(C(=O)N/N=C/c2ccc(N(C)C)cc2)[nH]c2ccc(Cl)cc12	–
CCOC(=O)c1sc(NC(=O)/C=C/c2ccccc2)nc1C	-95
CCOC(=O)C1C(=O)C=C(Nc2ccccc2F)CC1c1ccccc1 (configuration not stated)	-114
CCOC(=O)c1c(C)[nH]c(C(=O)OCc2ccccc2)c1C	-165
Brc1ccc(C2C3=C(Nc4ncnn42)c2ccccc2OC3c2ccncc2)cc1 (configuration not stated)	–
O=C(O)COc1ccc(-c2nccc(-c3ccccn3)n2)cc1	–
COc1ccc(NC(=O)c2cc3c(-c4ccc(OC)c(OC)c4)nn(C)c3s2)cc1OC	-70
Cc1ccc(C)c(OCc2cc(C(=O)N3CC[C@H](O)C3)no2)c1	-126.6
SMILES	aSyn UTR act
O=C(CCc1ccccc1)Nc1ccc2c(c1)OCCO2	-102
Nc1n[nH]c(N)c1N=Nc1ccc(Cl)cc1	-131
O=C(CC(=O)c1ccccc1)Nc1cccnc1Cl	-119
CCn1c(/C=C/c2ccccc2Cl)nc2ccccc2c1=O	-191
CCNc1ccc(Br)cc(C(=O)/C=C/c2ccccc2Cl)c1=O	-67.7
O=c1c2ccccc2nc(-c2ccccc2)n1Cc1ccccc1	-93.0
c1ccc2[nH]c(SCc3cn4cccnc4n3)nc2c1	-63
C=CCNc1nc(-c2ccc(Cl)cc2)cs1	-238
Cc1cccc(C(=O)OCC(=O)c2ccc3c(c2)OCO3)c1O	-153
Cc1nc2c(-c3ccc(Cl)cc3)c(C)[nH]n2c(=O)c1Cc1ccccc1	–
O=C(Nc1ccc(OC(F)F)c(Cl)c1)c1cccc(OC(F)F)c1	-82.5
CCO[C@@H]1OC(C(=O)NCc2nc3ccccc3[nH]2)=C[C@H](C2CC2)[C@H]1CCCO	-119.3
Cn1c(=O)n(CCOc2ccccc2Cl)c2ccccc21	-99
